Consider 101 compounds from PubChem BioAssay AID1850 (Southern Research Specialized Biocontainment Screening …, 2009).

Each structure is given as a SMILES string. Out of some 310,000 compounds screened, about 1,000 (0.32%) were called active. A selection follows. Entries with a potency or affinity are not part of this list. A number with no mark means an inactive call. The rule behind the calls is not given here.

The nature of the assay: PhoP regulon inhibitors, Salmonella typhi PhoP promoter GFP reporter, confirmatory (AID 1850).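 Note: 0% = induced wells with vehicle and 100% = uninduced wells.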 As to conditions: fluorescence, 4 h, at 50 µM, active compounds read high.
A word on the inhibition: it is the drop in the measured response relative to a control, in per cent. In the case of `O=C(O)CNC(=O)C1COc2ccccc2O1` (stereo unspecified), the inhibition is 8.95%. Regarding `COCCCn1c(C23CC4CC(CC(C4)C2)C3)n[nH]c1=S`, the inhibition was -6.32%. For `Fc1ccc(CCNCc2ccc(Br)cc2)cc1`, the inhibition was -3.63%. For `C1N2CN3CN1CN(C2)C3`, the inhibition is -6.24%. Next, `O=C(CSc1nnnn1C1CCCC1)N1CCCc2ccccc21`: 11.7%; `COc1ccccc1OCCC(=O)OCC(=O)c1[nH]c(C)c(C(C)=O)c1C`: 10.1%. As to `O=C(NCN1CCN(c2ccccc2F)CC1)c1ccccc1`, the inhibition was 0.63%. The result for `C/C(=N\NC(=O)C1CC1)c1ccc(Cl)c(Cl)c1` reads 5.7%. `C[n+]1cccc2c(Br)ccc([O-])c21`: the inhibition is 4.86%. `NCC(=O)c1cccc2ccc[n+]([O-])c12`: the inhibition was -7.72%. Next, `O=C(CSc1n[nH]c(=O)[nH]c1=O)c1ccccc1[N+](=O)[O-]`: -3.6%; `CCN(Cc1cc2ccccc2[nH]c1=O)C(=O)c1cccnc1`: 1.33%; `COc1ccc(C2(CNC(=O)/C=C\c3ccco3)CCCC2)cc1OC`: -2.04%. The result for `COC(=O)c1ccccc1NC(=S)NC(=O)COc1ccccc1` reads 10.9%; that for `CC(C)(C)c1ccc(C(=O)NC(=S)NNC(=O)COc2ccccc2)cc1`, -4.42%; that for `O=C(COc1ccccc1)NNC(=S)NC(=O)c1ccccc1`, 12.9%. The result for `Cc1ccccc1C(=O)NNC(=S)NC(=O)c1ccccc1` reads -2%. On to `CCc1ccc(NC(=S)Nn2cnnc2)cc1`, for which the inhibition was 3.78%.

In the case of `CCn1cc(C(=O)c2ccccc2)c2ccccc21`, the inhibition is -2.86%. Next, `COc1ccc(/C=C/C(=O)Nc2ccc(-c3nnc4n3CCCCC4)cc2)c(OC)c1`: 5.23%; `CC(=O)OC(C(=O)NCc1ccco1)c1ccncc1` (stereo unspecified): -8.42%.

With `Cc1c(CCOC(=O)c2ccccc2)sc[n+]1CC(=O)c1ccc(Br)cc1`, the inhibition is -8.05%. Regarding `Cc1c(CCOC(=O)CC23CC4CC(CC(C4)C2)C3)sc[n+]1CC(=O)c1ccc(Br)cc1`, the inhibition is -0.11%. With `O=C(Nc1nc(-c2cccc([N+](=O)[O-])c2)cs1)c1cccc([N+](=O)[O-])c1C(=O)O`, the inhibition was 5.24%. With `O=C(NC1CCCCCCC1)C1CCN(S(=O)(=O)N2CCCC2)CC1`, the inhibition was 11%. The result for `O=C(CSc1nc2ccccc2[nH]1)Nc1ccccc1F` reads -4.68%; that for `O=C(CSc1nc2ccccc2[nH]1)Nc1ccc(F)cc1`, 0.68%. Next, `Cc1ccc(NS(=O)(=O)c2ccc3c(c2)NC(=O)CCS3)c(Br)c1`: 1.1%; `NC(=O)/C=C/C(=O)Nc1ccc(Cl)cc1`: 5%; `COc1ccc(/C=C/C(=O)NC(=S)NNC(=O)c2cccnc2)cc1`: -4.83%.

Turning to `CC(/C=C/c1ccccc1)=N/NC(=O)c1cnccn1`, the inhibition was 1.54%. The result for `CC(C)NC(=S)NC(=O)/C=C/c1ccc(F)cc1` reads -3.22%; that for `O=C(/C=C/c1ccc(F)cc1)NC(=S)NC1CCCCC1`, 2.79%; that for `COc1ccc(/C=C/C(=O)NC(=S)NNC(=O)c2cc(OC)c(OC)c(OC)c2)cc1`, 4.25%.

On to `O=C(/C=C/c1ccccc1)NC(=S)NNC(=O)c1cccnc1`, for which the inhibition was 4.06%. Next, `NC(=O)c1nsc(C(=O)N(c2ccc3c(c2)OCO3)C(C(=O)NCC2CCCO2)c2ccc(F)cc2)c1N` (stereo unspecified): 6.99%; `CSCCC(NS(=O)(=O)c1cc(C(=O)O)ccc1Cl)C(=O)O` (stereo unspecified): -1.99%. The result for `C=CCNC(=O)c1oc2ccc(S(=O)(=O)N3CCCCC3)cc2c1C` reads 0.5%; that for `CCN(CC)CCCNC(=O)C1CCN(c2ncnc3c2sc2cccc(F)c23)CC1`, 3.1%; that for `COc1ccc(Nc2nc(NN)nc(Nc3ccc(OC)cc3)n2)cc1`, -3.28%. On to `COc1c2n(C)ccc3c-2n(c(=O)c1=O)c1ccccc31`, for which the inhibition was 17.2%. With `O=S(=O)(NCCSc1ccc(Cl)cc1)c1ccc2c(c1)OCCO2`, the inhibition was -8.59%. As to `COc1cc(Cl)ccc1OCc1cc(C(=O)N2CCCCCCC2)no1`, the inhibition was -27.8%. The result for `CC1(c2nnc(-c3ccc(F)cc3)o2)CC(c2ccc([N+](=O)[O-])cc2)=NO1` (stereo unspecified) reads 3.35%.

Consider `Fc1ccc(CNCCc2c[nH]c3ccccc23)cc1`, for which the inhibition is 11.8%. On to `CCNCc1ccc(OCc2ccccc2F)c(OC)c1`, for which the inhibition is -10.1%. For `COc1cccc(CNCCc2c[nH]c3ccccc23)c1OCc1ccc(F)cc1`, the inhibition was -6.02%. Take `COc1cc(CNCCCCO)ccc1OCc1ccccc1F`: the inhibition is -5.61%. The result for `Cc1cccnc1NC(=O)CCc1nnc2ccc(N3CCC4(CC3)OCCO4)nn12` reads 3.16%; that for `Oc1ccc2ccccc2c1CNc1ccc(Br)cn1`, -4.93%; that for `CC(C)c1nn(-c2cc(C(F)(F)F)ccn2)c(=O)o1`, 1.48%.

Take `CCOC(=O)c1cccc(NC(=O)c2cc(C)nn2-c2ccccc2)c1`: the inhibition is 8.61%.

On to `O=C(C[n+]1cc(-c2ccc(Cl)cc2)n2c1CCC2)Nc1nc(-c2ccc(F)cc2)cs1`, for which the inhibition was -19%.

Regarding `Cc1ccc(NC(=O)C[n+]2cc(-c3ccc(C)cc3)n3c2CCC3)cc1`, the inhibition is 14.9%. Next, `Cc1cccc(C)c1NC(=O)C[n+]1cc(-c2ccccc2)n2c1CCC2`: -8.77%; `Cc1ccc(NC(=O)C[n+]2cc(-c3ccccc3)n3c2CCC3)c(C)c1`: 19.1%; `Cc1ccccc1NC(=O)C[n+]1cc(-c2ccccc2)n2c1CCC2`: -9.34%. Regarding `Cc1ccc(-c2c[n+](CC(=O)Nc3ccccc3C)c3n2CCC3)cc1`, the inhibition is 5.92%.

Turning to `Cc1ccc(NC(=O)C[n+]2cc(-c3ccccc3)n3c2CCC3)cc1`, the inhibition is 10%. Next, `O=C(C[n+]1cc(-c2ccccc2)n2c1CCC2)Nc1nc(-c2ccccc2)cs1`: -3.98%; `Cc1ccc(C(=O)CSc2nc(C)cc(C)c2C(N)=O)cc1`: 12.8%; `Cc1ccc(C(=O)N2N=C(c3cccc(NS(C)(=O)=O)c3)CC2c2cccs2)cc1` (stereo unspecified): -10.1%. Turning to `Cc1ccc(Cl)cc1NC(=O)C(=O)N/N=C/c1ccc2c(c1)OCO2`, the inhibition is -4.53%. For the compound `COc1cccc(/C=C/C(=O)NCc2ccc(S(N)(=O)=O)cc2)c1`, the inhibition was -0.15%. Next, `CCOC(=O)c1c(NC(=O)Cn2ccsc2=N)sc(C)c1C`: 14.8%; `Cc1ccc(CSc2nnc(-c3ccncc3)n2C)cc1`: -10.9%. The result for `O=C(NC1CCCCCC1)c1ccc(Br)o1` reads -0.61%; that for `Cc1cc(NC(=O)CCC(=O)N(CC(=O)NC2CCCC2)c2ccc(Cl)c(Cl)c2)no1`, 14.6%. As to `Cc1cccc(C(=O)NCC(=O)OCC(=O)NC2CCCCCCC2)c1`, the inhibition was 0.27%. As to `Cc1ccc(-c2c[n+](CC(=O)Nc3nc(-c4ccc(F)cc4)cs3)c3n2CCC3)cc1`, the inhibition is -3.86%. Consider `O=C(C[n+]1cc(-c2ccc(F)cc2)n2c1CCC2)Nc1nc(-c2ccc(F)cc2)cs1`, for which the inhibition is -2.82%. The result for `Cc1ccc(-c2c[n+](CC(=O)Nc3c(C)cccc3C)c3n2CCC3)cc1` reads -24.6%; that for `O=C(C[n+]1cc(-c2ccc(F)cc2)n2c1CCC2)Nc1nc(-c2ccccc2)cs1`, 0.35%.

Turning to `CCOC(=O)C(C)c1ccc2cc(OC)ccc2c1` (stereo unspecified), the inhibition was -2.05%.

As for `Cc1cc(C)c2c(c1)/C(=N/NC(=O)c1cc(C)oc1C)CCC2`, the inhibition is -3.06%. The result for `CN(C)c1ccnc2sc3c(SCc4ccc(Cl)cc4)ncnc3c12` reads -7.49%.

Take `CC(C)n1c(SCc2ccc(Cl)cc2)nc2c1c(=O)[nH]c(=O)n2C`: the inhibition was -4.82%. Next, `CN(C)CCN(C(=O)c1ccc(S(=O)(=O)N2CCCC2)cc1)c1nc2ccc(Br)cc2s1`: 0.55%; `O=C(CC1NCCc2ccccc21)Nc1ccccc1` (stereo unspecified): 7.99%; `O=C(CC1NCCc2ccccc21)Nc1ccc(Cl)cc1` (stereo unspecified): 8.21%. The result for `Cc1cc(NCCO)nc(N2CCOCC2)n1` reads 4.73%; that for `Cc1c(Br)cc(C(=O)O)c(C)c1C`, 7.99%. The result for `COc1cc(C(=O)Nc2ccc(C)cc2C(NCC(=O)NN)c2ccccc2)cc(OC)c1OC` (stereo unspecified) reads -8.05%; that for `O=c1cc(-c2ccccc2)cc(-c2ccccc2)n1CCO`, 6.95%.

With `Nn1c(-c2ccccc2)cc(-c2ccccc2)cc1=O`, the inhibition is -2.08%. Next, `CN(C)c1ccc(/C=[N+](\[O-])C2N(c3ccccc3)C(=S)SC2(C)C)cc1` (stereo unspecified): -5.4%. With `COc1cc(C2c3c(oc4ccccc4c3=O)C(=O)N2CCN2CCOCC2)cc(OC)c1OC` (stereo unspecified), the inhibition was -13.4%.

`c1ccc2cc(OCCCn3ccnc3)ccc2c1`: the inhibition was -0.84%. Next, `Clc1ccccc1OCCCn1ccnc1`: -8.4%. Turning to `COc1ccc2nc(SCC(=O)Nc3ccccc3C#N)[nH]c2c1`, the inhibition is -8.31%. The result for `Cc1ccc(-n2nc3c(=S)[nH]nc(C)c3c2C)cc1` reads 2.54%; that for `COc1cccc(C(=O)Nc2ccc(C(=O)c3ccncc3)cc2)c1`, -15.6%; that for `CCC(C)NC(=O)CSc1nnc(-c2c[nH]c3ccccc23)o1` (stereo unspecified), 7.49%. Next, `COc1cc(Nc2c3ccccc3nc3ccccc23)cc(OC)c1OC`: -7.36%; `COc1ccc(Nc2cccc3ccccc23)cc1`: -1.63%. Take `Cc1ccc(O)c(Nc2nc(-c3ccccc3)nc3ccccc23)c1`: the inhibition was 8.76%. The result for `COc1ccccc1Nc1c2c(nc3ccccc13)CCC2` reads 0.56%; that for `COc1ccc(Nc2nc(-c3ccccc3)nc3ccccc23)cc1`, 6.48%.

For `Cc1ccc(O)c(Nc2ncnc3ccccc23)c1`, the inhibition was 3.94%. The result for `COc1ccc(Nc2ncnc3ccccc23)cc1` reads -1.42%. Next, `COc1ccc(OC)c(Nc2c3ccccc3nc3ccccc23)c1`: -13.7%.
